Source: PubChem
Tau ThT inhib: blocks human tau fibril formation measured by thioflavin T. P10636. recombinant tau K18 P301L, heparin-induced fibrillization, ThT fluorescence. Potency, µM (series often up to 57.4 µM), for the others: top-dose activity, negative = inhibition, hits mostly inhibitors. hit rate 2.1% among 270,000. AID 1460; also: % is scaled to controls: 0 for no effect and ±100 for the full control effect; nearly all actives have a fitted effect of over 55% in size
Target sequence (P10636 561-689 P618L limits assumed): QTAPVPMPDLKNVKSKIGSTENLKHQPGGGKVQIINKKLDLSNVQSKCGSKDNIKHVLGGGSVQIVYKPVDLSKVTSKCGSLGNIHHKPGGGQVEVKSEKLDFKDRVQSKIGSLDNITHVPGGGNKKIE
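ThT emission at 510 nm, taken 1 hr after adding 30 uM dye, quantifies aggregates formed when 20 uM heparin acts on human tau K18 P301L for 6 hr at 37 C.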
HTT cytoprotect: protects HTT-Q103 PC12 cells, measured by ATP; PC12 HTT-Q103 induced, cytoprotection, ATP luminescence, 40 h; Potency, µM (highest dose often 56.4 µM), inactives show cytoprotection (ATP increase), hits mostly activators; hit rate 0.14% among 230,000; AID 1471; also: % of control where 0% means no effect; nearly all actives have a fitted effect of over 45% in size
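Compounds added alongside 100 nM tebufenozide, which induces toxic Q103 huntingtin exon 1-GFP in stable PC12 cells; surviving cells quantified by luminescent ATP measurement. Medium: phenol red-free DMEM, 5% equine and 5% calf serum.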
Tau fluor cs: counter-screen for tau fibril formation inhibitors; tau K18 P301L Alexa594 fluorescence, heparin fibrillization; Potency, µM (doses to about 57.7 µM), for the others: at the top dose activity change, negative = decrease; hit rate 0.93% among 280,000; AID 1463; also: % is scaled to controls: 0 for no effect and ±100 for the full control effect; nearly all actives have a fitted effect of over 55% in size
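Human tau K18 P301L (15 uM unlabeled, 0.24 uM Alexa 594-labeled) in 100 mM sodium acetate pH 7 with 20 uM heparin, 6 hr at 37 C. ThT 30 uM added, 1 hr ambient; Alexa 594 FP and total fluorescence read at 555/632 nm.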
HttQ103 aggreg: inhibitors of mutant huntingtin aggregate formation in PC12 cells. PC12 HttQ103-GFP aggregates, Acumen cytometry, 40 h. Potency, µM (top dose mostly 46.1 µM), inactives show at the highest dose activity change, negative = inhibition, usual class: inhibitors. hit rate 1.1% among 220,000; also: % is scaled to controls: 0 for no effect and ±100 for the full control effect; nearly all actives have a fitted effect of over 60% in size
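Compounds (qHTS titration) were added to PC12 cells expressing an ecdysone-driven HTT exon 1 Q103–GFP fusion after induction with 100 nM tebufenozide. Aggregate formation was measured as GFP objects in cell lysates.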
Tau fibril FP: blocks human tau fibril formation measured by polarization | P10636 | Potency, µM (top dose mostly 57.7 µM), inactives show top-dose activity, negative = inhibition, most hits filed as inhibitors | K18 P301L tau heparin fibrillization, Alexa594 FP, 6 h | hit rate 0.39% among 280,000; also: % is scaled to controls: 0 for no effect and ±100 for the full control effect; nearly all actives have a fitted effect of over 55% in size
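Human tau K18 […] P301L fragment, 15 uM unlabeled plus 0.24 uM Alexa 594-labeled tau (final), with compound and 20 uM heparin in 100 mM sodium acetate pH 7; 6 hr at 37 C, then Alexa 594 FP read.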
Active calls of the source: *; ? = inconclusive; / = no result given; [ ] = dose if it differs, or a comment. An excerpt weighted towards active compounds, which were near 3.7% of everything screened. Calls follow the shape of the dose curve; as a rule, active = well fitted curve in the direction sought with a large enough effect; inconclusive = small, poorly fitted or top-dose-only effect, or another doubt; inactive = no such curve, though single readings can be large; an effect the other way counts as inactive or inconclusive. Potency is read from the fitted curve at half-maximal effect.

SMILES	Tau ThT inhib	HTT cytoprotect	Tau fluor cs	HttQ103 aggreg	Tau fibril FP
COc1ccc(-n2c(=O)c3c4c(sc3n(Cc3ccc(F)cc3)c2=O)CCCC4)c(OC)c1	-14%	/	-20%	/	-12%
Cn1cc([N+](=O)[O-])c(C(=O)Nc2ccc3nc(-c4ccccc4)[nH]c3c2)n1	16µM*	-9%[10 µM]	?	?	-4%
CC(/C=C1\SC(=S)N(NC(=O)c2ccccc2C)C1=O)=C\c1ccccc1	4µM*	4%[10 µM]	?	7%	2%
COC(=O)N/N=C/c1cc(N=Nc2ccccc2)ccc1O	1.1µM*	-40%[10 µM]	?	-1%[9.22 µM]	2%
O=C(O)CNC(=O)c1ccc([N+](=O)[O-])cc1	/	-19%	/	/	/
CN(Cc1cccc2ccccc12)Cc1cccc2ccccc12	/	9%[10 µM]	/	/	/
COc1ccc(C(=O)NCCNc2ccc([N+](=O)[O-])cc2)cc1	?	-17%	-4%	6%	10%
CCOC(=O)C1(Cc2cccc(F)c2)CCN(C2CCOCC2)CC1	-13%	-3%[10 µM]	-14%	1%[9.22 µM]	-5%
Cc1c(NS(=O)(=O)c2ccc3c(c2)OCCO3)cccc1-c1nc2cccnc2s1	-6%	30%[10 µM]	-29%	8.9µM*	-5%
Cc1ccc(-c2nnc(Nc3cccc(Cl)c3)c3ccccc23)cc1S(=O)(=O)NCC1CCCO1 (stereo unspecified)	11%	/	?	/	?
Cc1ccc(Cn2c(C)c3cnn(CC(=O)NCCc4ccc(Cl)cc4)c(=O)c3c2C)cc1	?	/	-2%	/	-1%
O=C(Nc1ccc(Cl)cc1)Nc1ccc2c(c1)N1CCN=C1S2	-15%	-1%[0.074 µM]	14µM*[quencher]	?	-11%
C/C=C/c1ccc(O)c(OC)c1	/	-25%	/	-15%	/
COc1ccc(-c2cc(-c3ccc(OC)cc3)[nH]n2)cc1	?	-17%	?	-13%	-12%
Cc1nc2cccc([N+](=O)[O-])c2n1CCCN(C)C	/	9%[10 µM]	/	/	/
C=C(C)COc1ccc(-c2[nH]ncc2-c2ccccc2)c(O)c1	-15%	-18%	18µM*[quencher]	0%	-5%
COc1ccc(/C=N/NC(=O)c2cccnc2)cc1CN1CCCc2ccccc21	?	-48%	13µM*[quencher]	8%	8%
Cc1cc(N)n(-c2ccc([N+](=O)[O-])cc2)n1	-4%	-25%	-3%	7%	1%
O=c1c(-c2ccccc2)c1-c1ccccc1	?	11µM*	-23%	14µM*	?
O=C1C=CC(=O)C2=C1C1c3ccccc3C2c2ccccc21	20µM*	-125%	?	/	35µM*
COc1ccc(NC(=O)Cn2nnc(C(=O)Nc3ccccc3C)c2N)cc1	-7%	-47%	-3%	-7%	-2%
COc1ccc(OC)c(NC(=O)c2nnn(CC(=O)Nc3ccc(C(C)C)cc3)c2N)c1	?	/	14µM*[quencher]	/	-13%
CCOC(=O)c1c(C)n(C)c2cc([N+](=O)[O-])c(O)c([N+](=O)[O-])c12	8.9µM*	2%[10 µM]	-22%	15%[9.22 µM]	-7%
C=CCOC(=O)C1=C(C)N=c2s/c(=C3\C(=O)N(CC(=O)O)c4ccccc43)c(=O)n2C1c1ccc(OC)cc1 (stereo unspecified)	4µM*	6%[10 µM]	-11%	5%[9.22 µM]	?
CCCCCCCCCCCCC1CO1 (stereo unspecified)	/	-7%	/	/	/
COC(=O)CN(C)C(=O)CC1C(=O)NCCN1CC(C)(C)C (stereo unspecified)	-18%	1.1µM*	-9%	?	-8%
CS(=O)(=O)c1ccc(/C=N\NC(N)=S)cc1	/	-9%[10 µM]	/	/	/
CCc1ccccc1N1CSC2=C(C#N)C(c3ccccc3F)CC(=O)N2C1 (stereo unspecified)	28µM*	2%	-18%	24%	?
